Hits are enriched below; roughly 21% of the tested compounds scored in any of these assays.
Pf growth 96h – P. falciparum growth inhibition at 96 hour, primary screen for plastid delayed-death inhibitors; P. falciparum luciferase reporter growth, 96 h; Potency, µM (highest dose often 28.7 µM), actives largely listed as inhibitors; hit rate 6.9% among 320,000; AID 504834
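Parasite growth measured via integrated firefly luciferase reporter in P. falciparum. Infected erythrocytes at 2% hematocrit, 0.05% parasitemia final were treated 96 hours at 37 C under 5% CO2, and luminescence was read.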
Sm TGR inh – inhibitors of Schistosoma mansoni thioredoxin glutathione reductase; Q962Y6; purified TGR, DTNB reduction, TNB absorbance 405 nm; Potency, µM (doses to about 114 µM), actives largely listed as inhibitors; hit rate 3% among 360,000; also: nearly all actives have a fitted effect of over 60% in size
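TGR 20 nM + NADPH 100 uM (dispensed conc.), cpd preinc 15 min RT; start with NADPH (500 uM addition) then DTNB (15 mM addition). Kinetic TNB absorbance, 405 nm filter. Four-parameter Hill fit across titration.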
NS1 inh – influenza NS1 inhibition; Potency, µM (series often up to 46.1 µM); hit rate 0.4% among 270,000; AID 2326; calls by dose curve; also: actives are rising curves; nearly all actives have a fitted effect of over 50% in size
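OD600 was taken as the measure of yeast growth restored by compound in an NS1-expressing S. cerevisiae strain. Cells had been washed out of glucose medium and diluted 1:100 into galactose -URA medium, pH 6.0.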
Shiga toxin inh – inhibitors of Shiga toxin in Vero cells. Vero cells, Shiga toxin protein synthesis inhibition reporter. inhibition, % at 38.7 µM. hit rate 9.2% among 290,000. AID 2315; in the data active = inhibition mostly above about 28%, no sharp cut-off; inactive = mostly below about 43%
Cycloheximide cs – counter-screen for Shiga toxin inhibitors: cycloheximide protein synthesis inhibition. max response, %. hit rate 12% among 300,000. cell reporter, cycloheximide protein synthesis inhibition counterscreen; in the data active = max response mostly above about 13%, no sharp cut-off; inactive = mostly below about 14%; also: read at 38.3 µM for the half of the compounds with a filed dose
Pf growth 48h – inhibits P. falciparum growth in the first generation, 48 h; AID 504832; P. falciparum luciferase growth in erythrocytes, 48 h; Potency, µM (titrated, usually from 28.7 µM), actives largely listed as inhibitors; hit rate 5.9% among 310,000
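Luciferase-expressing P. falciparum in infected erythrocytes (2% hematocrit, 0.1% parasitemia final) in RPMI 1640/0.5% Albumax were exposed to compound for 48 hours at 37 C, 5% CO2; growth read as luminescence.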
Each line names hits and unclear results; the compound was inactive in the other large screens. Unless noted, calls follow the shape of the dose curve; as a rule, active = well fitted curve in the direction sought with a large enough effect; inconclusive = small, poorly fitted or top-dose-only effect, or another doubt; inactive = no such curve, though single readings can be large; an effect the other way counts as inactive or inconclusive.

COc1ccc(/C=C/CN2CCN(CC(C)C)C(CCO)C2)cc1 (stereo not given)	Pf growth 96h 4.1µM, Pf growth 48h inconclusive
Cc1ccc(/C=c2\s/c(=C(/C#N)C(=O)N3CCCC3)n(Cc3ccco3)c2=O)s1	Sm TGR inh 5.01µM, Pf growth 48h inconclusive
COc1ccccc1CNC(=O)Cc1csc2nc(-c3ccccc3)cn12	none (no result: Pf growth 96h, NS1 inh, Shiga toxin inh, Cycloheximide cs, Pf growth 48h)
Cc1cnc(C(=O)Nc2nccs2)cn1	NS1 inh inconclusive, Shiga toxin inh 108.2, Cycloheximide cs 63.6
COC(=O)C1=C(Nc2ccccc2NC(=O)CCCC(=O)O)CSC1	Cycloheximide cs 14
COc1ccc(N(C(=O)c2ccco2)C(C(=O)NC2CCCC2)c2ccc(OC)c(OC)c2)cc1 (stereo not given)	none
Nc1ccc2oc(=O)ccc2c1I	none (no result: Pf growth 96h, Sm TGR inh, NS1 inh, Pf growth 48h)
COc1cccc(CN(C)C(=O)c2ccc(NC(=O)CC3SC(N4CCCC4)=NC3=O)cc2)c1OC (stereo not given)	Pf growth 96h 6.6µM, Pf growth 48h inconclusive (no result: NS1 inh, Shiga toxin inh, Cycloheximide cs)
CCCCN(c1ccccc1)c1ncnc2c1cnn2C	none (no result: Pf growth 96h, Sm TGR inh, Shiga toxin inh, Cycloheximide cs, Pf growth 48h)
O=C(/C=C/c1ccco1)NC(=S)NNC(=O)c1ccco1	Sm TGR inh 40µM
CNC(=O)OC(C)CNS(=O)(=O)c1ccc(C)cc1 (stereo not given)	Pf growth 96h 12µM
Cc1cc(Nc2ccc(F)c(Cl)c2)n2nc(C)nc2n1	Pf growth 48h 3.29µM
Cc1c(C(=O)Nc2ccccc2)sc2nc(-c3ccccc3)cn12	Pf growth 96h inconclusive, Shiga toxin inh 61, Cycloheximide cs 39, Pf growth 48h inconclusive
COc1ccc(NC(=O)c2ccc(C)cc2)cc1	Pf growth 96h inconclusive, Cycloheximide cs 38 (no result: Shiga toxin inh)
CC(C)(C)c1ccc(NNC(=O)C2CCC2)cc1	Sm TGR inh 44.7µM
CC(=O)NC(=S)Nc1ccc(NC(=S)NC(=O)c2cccs2)cc1	Pf growth 48h inconclusive
COc1ccc(-c2cc(C(=O)OCC(=O)N3CCCC3)c3ccccc3n2)cc1	none (no result: Pf growth 96h)
O=C(CN1CCN(c2ccccn2)CC1)Nc1cc(C(F)(F)F)ccc1Cl	Pf growth 48h 9.28µM (no result: Pf growth 96h)
CCC(C)NC(=O)c1ccccc1NC(=O)C1COc2ccccc2O1 (stereo not given)	Pf growth 96h inconclusive, Pf growth 48h 1.2µM
Cc1nn(Cc2ccccc2)c(Cl)c1/C=N/NC(=O)c1cccnc1	none
CC(C)(C)c1csc(N/N=C/c2ccc(O)cc2)n1	Pf growth 96h inconclusive, Shiga toxin inh 91, Cycloheximide cs 47
Cc1c(C(=O)NCCn2ccc3ccccc32)cccc1[N+](=O)[O-]	Pf growth 96h inconclusive, Pf growth 48h inconclusive (no result: NS1 inh)
Cc1ccc(CNC(=O)CC(C)S(=O)(=O)c2ccc3c(c2)NC(=O)CO3)cc1 (stereo not given)	Pf growth 96h 9.3µM
Cc1csc(NC(=O)c2cnccn2)n1	Cycloheximide cs 45.0 (no result: Pf growth 96h)
COc1cc(NC(=O)c2ccnc(N)c2)cc(C(=O)Nc2cccc(C(F)(F)F)c2)c1	Pf growth 96h 1.85µM, Pf growth 48h 2.08µM
CCCn1nc(C(=O)Nc2nc(-c3ccccn3)cs2)c2ccccc2c1=O	Pf growth 96h 4.1µM, Pf growth 48h 4.1µM (no result: NS1 inh, Shiga toxin inh, Cycloheximide cs)
COc1ccc(C(=O)Nc2ccc(SC(F)F)cc2)cc1	Shiga toxin inh 98, Cycloheximide cs 49
Cc1ccc2c(c1)C=CC(C)(C)S2(=O)=O	none
CCOc1ccc(-n2ccc(=O)c(C(=O)Nc3ccc(S(=O)(=O)Nc4ncccn4)cc3)n2)cc1	none
Cc1cc(OC(C)C)nc(NCc2ccccc2)n1	Pf growth 96h inconclusive
CC(C)(C)c1cc(CCC(=O)NCCc2ccccn2)cc(C(C)(C)C)c1O	Pf growth 96h 11.7µM, Pf growth 48h inconclusive
CS(=O)(=O)c1ccc2nc(NC(=O)CCS(=O)(=O)c3ccccc3)sc2c1	Sm TGR inh inconclusive
COc1ccc2nc(NC(=O)c3ccc4ncsc4c3)sc2c1	Shiga toxin inh 70, Cycloheximide cs 56 (no result: Pf growth 48h)
COc1cc(OC)cc(C(=O)Nc2ccccc2-c2nnn(CC(=O)Nc3cc(C)on3)n2)c1	Pf growth 48h inconclusive
COc1ccc(CCNC(=O)C(NS(=O)(=O)c2cccc3nsnc23)C(C)C)cc1OC (stereo not given)	none
COc1cccc(C(=O)Nc2ccccc2OCc2cc(=O)n3ccccc3n2)c1	none (no result: Pf growth 96h, NS1 inh, Shiga toxin inh, Cycloheximide cs, Pf growth 48h)
CCOC(=O)c1csc(NC(=O)C2CCCCC2)n1	Shiga toxin inh 59, Cycloheximide cs 26
COc1ccc(CSc2nnc(C)s2)cc1F	Pf growth 96h inconclusive, Shiga toxin inh 73, Cycloheximide cs 16 (no result: NS1 inh)
CCC1=Nc2cc(C(=O)NCC3CCCO3)ccc2Sc2ccc(Br)cc21 (stereo not given)	Pf growth 96h inconclusive, Pf growth 48h 2.9µM (no result: NS1 inh)
O=C(Cc1ccc(Cl)c(Cl)c1)Nc1ccccc1N1CCOCC1	none (no result: NS1 inh)
O=C(CCCCCn1c(=O)[nH]c2ccccc2c1=O)NCCc1ccccc1	none (no result: Pf growth 96h, NS1 inh, Shiga toxin inh, Cycloheximide cs, Pf growth 48h)
COc1ccc(-c2sc3ccc(OC)cc3c2-c2ccc(OC)c(F)c2)cc1	Pf growth 48h inconclusive (no result: NS1 inh, Shiga toxin inh, Cycloheximide cs)
Cc1cc(C)c(C)c(OCC(=O)NCC2CCCO2)c1 (stereo not given)	none
CCOc1ccc(Oc2ccc(Cl)cc2N)cc1	Shiga toxin inh 29, Cycloheximide cs 24 (no result: NS1 inh)
S=C(NCc1ccc2c(c1)OCO2)Nc1ccc2nsnc2c1	Sm TGR inh inconclusive, Cycloheximide cs 15
COc1ccc(OCC(O)CNC(=O)c2ccccc2C(=O)O)cc1 (stereo not given)	Pf growth 96h inconclusive
Fc1cc2ncn(Cc3ccccc3)c2cc1F	Sm TGR inh 56µM
CCN(CC)c1nc2nonc2nc1N(CC)CC	Pf growth 96h 4.65µM
CC(=O)c1cccc(NC(=O)COc2cc(C)on2)c1	none (no result: NS1 inh, Shiga toxin inh, Cycloheximide cs)
CCOc1ccccc1NC(=O)CN1Cc2ccccc2C1=O	none (no result: Pf growth 96h, NS1 inh, Shiga toxin inh, Cycloheximide cs, Pf growth 48h)
O=C(Nc1cccc(-c2nc3ccccc3c(=O)o2)c1)c1ccccc1	Pf growth 96h inconclusive (no result: NS1 inh)
CN1CCC(=C2c3ccccc3CCc3sccc32)CC1	Pf growth 48h 15µM (no result: NS1 inh)
Cc1ccc(OCCNC(=O)C2CC(=O)N(Cc3ccccc3)C2)cc1 (stereo not given)	Pf growth 96h inconclusive (no result: NS1 inh, Shiga toxin inh, Cycloheximide cs)
CN(C)CCNCCCOc1ccccc1-c1ccccc1	Pf growth 48h 2.6µM (no result: Sm TGR inh)

Screens deposited in PubChem BioAssay by National Center for Advancing Translational Sciences (NCATS).
